Data as given in the supplement of paper PMC11732987, “Enantioselective OTUD7B fragment discovery through chemoproteomics screening and high-throughput optimisation” (Communications Chemistry, 2025).

Tests used:
Assay in all cases: log2 ratio of Biotin-Ahx-Ub-VS probe labelling (fragment/DMSO); higher = less target engagement (more negative = stronger competition), active = hit call of the paper (q ≤ 0.05, log2 ratio ≤ -1)
Settings in all cases: compound concentration: 200 uM; treatment time: 3 h
[1] = molecular target: T1, USP19 (UniProt O94966)
T1 sequence (whole entry): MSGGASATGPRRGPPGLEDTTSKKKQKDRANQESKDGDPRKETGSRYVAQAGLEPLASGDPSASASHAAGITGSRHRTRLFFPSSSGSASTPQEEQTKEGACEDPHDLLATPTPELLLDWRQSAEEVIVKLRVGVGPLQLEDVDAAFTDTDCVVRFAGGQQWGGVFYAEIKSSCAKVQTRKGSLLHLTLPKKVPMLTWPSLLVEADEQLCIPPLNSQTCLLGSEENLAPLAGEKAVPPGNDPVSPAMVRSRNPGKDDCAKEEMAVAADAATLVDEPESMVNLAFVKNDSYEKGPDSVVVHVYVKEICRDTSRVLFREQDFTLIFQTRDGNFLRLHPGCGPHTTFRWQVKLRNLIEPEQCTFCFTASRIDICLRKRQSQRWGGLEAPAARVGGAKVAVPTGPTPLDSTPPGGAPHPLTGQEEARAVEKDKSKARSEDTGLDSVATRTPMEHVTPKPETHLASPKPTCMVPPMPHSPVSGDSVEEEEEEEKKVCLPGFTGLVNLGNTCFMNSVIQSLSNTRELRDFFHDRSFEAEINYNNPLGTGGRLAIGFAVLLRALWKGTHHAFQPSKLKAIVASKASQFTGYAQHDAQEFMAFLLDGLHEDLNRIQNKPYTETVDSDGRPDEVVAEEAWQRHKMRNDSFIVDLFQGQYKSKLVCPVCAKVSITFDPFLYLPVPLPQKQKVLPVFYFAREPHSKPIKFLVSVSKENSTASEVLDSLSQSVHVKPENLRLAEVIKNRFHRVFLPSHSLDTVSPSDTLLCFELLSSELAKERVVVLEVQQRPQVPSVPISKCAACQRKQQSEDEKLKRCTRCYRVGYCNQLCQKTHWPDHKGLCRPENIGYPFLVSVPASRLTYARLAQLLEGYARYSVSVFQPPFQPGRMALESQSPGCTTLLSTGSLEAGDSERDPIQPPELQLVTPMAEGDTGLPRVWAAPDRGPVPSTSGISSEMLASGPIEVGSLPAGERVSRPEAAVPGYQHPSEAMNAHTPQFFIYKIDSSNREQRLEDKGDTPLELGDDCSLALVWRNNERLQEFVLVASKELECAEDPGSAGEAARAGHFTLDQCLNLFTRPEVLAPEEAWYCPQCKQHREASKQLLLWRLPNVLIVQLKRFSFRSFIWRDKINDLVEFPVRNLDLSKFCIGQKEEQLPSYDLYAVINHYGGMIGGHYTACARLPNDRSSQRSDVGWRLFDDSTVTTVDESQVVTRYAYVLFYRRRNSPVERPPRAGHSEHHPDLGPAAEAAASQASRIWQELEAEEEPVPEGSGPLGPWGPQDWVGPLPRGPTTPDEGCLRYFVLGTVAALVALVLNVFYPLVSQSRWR
Procedure, shortened: (§1)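 HEK293T lysate in Tris/CHAPS/IGEPAL buffer with protease inhibitors (495 µg per sample) was given fragment at 200 µM or vehicle for 3 h, in triplicate. It then received Biotin-Ahx-Ub-VS at 0.5 µM final for 1 h. Labelled DUBs were NeutrAvidin-enriched, digested with LysC and trypsin, and run by diaPASEF LC-MS/MS. Values are average log2 fragment/vehicle ratios by unpaired t-test on global-median-normalised Spectronaut quantities of proteins with ≥2 unique peptides.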

[2] = molecular target: T2, USP22 (UniProt Q9UPT9)
T2 sequence (whole entry): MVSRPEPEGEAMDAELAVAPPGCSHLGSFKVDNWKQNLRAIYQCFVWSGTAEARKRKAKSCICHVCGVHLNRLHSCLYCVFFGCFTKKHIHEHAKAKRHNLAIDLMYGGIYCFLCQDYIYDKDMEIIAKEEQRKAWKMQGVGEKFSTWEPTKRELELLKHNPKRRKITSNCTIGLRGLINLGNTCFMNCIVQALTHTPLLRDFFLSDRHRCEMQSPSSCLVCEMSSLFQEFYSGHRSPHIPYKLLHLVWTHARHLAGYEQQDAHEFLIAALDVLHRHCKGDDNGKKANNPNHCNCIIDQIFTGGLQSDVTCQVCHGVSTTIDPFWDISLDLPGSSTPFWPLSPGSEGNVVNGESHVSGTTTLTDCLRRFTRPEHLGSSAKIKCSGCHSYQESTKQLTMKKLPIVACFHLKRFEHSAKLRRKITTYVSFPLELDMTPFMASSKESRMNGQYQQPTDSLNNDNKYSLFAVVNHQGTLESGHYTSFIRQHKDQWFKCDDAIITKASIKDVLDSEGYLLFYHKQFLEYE
Procedure, shortened: as §1

[3] = molecular target: USP24 (UniProt Q9UPU5)
USP24, sequence (Q9UPU5 whole entry): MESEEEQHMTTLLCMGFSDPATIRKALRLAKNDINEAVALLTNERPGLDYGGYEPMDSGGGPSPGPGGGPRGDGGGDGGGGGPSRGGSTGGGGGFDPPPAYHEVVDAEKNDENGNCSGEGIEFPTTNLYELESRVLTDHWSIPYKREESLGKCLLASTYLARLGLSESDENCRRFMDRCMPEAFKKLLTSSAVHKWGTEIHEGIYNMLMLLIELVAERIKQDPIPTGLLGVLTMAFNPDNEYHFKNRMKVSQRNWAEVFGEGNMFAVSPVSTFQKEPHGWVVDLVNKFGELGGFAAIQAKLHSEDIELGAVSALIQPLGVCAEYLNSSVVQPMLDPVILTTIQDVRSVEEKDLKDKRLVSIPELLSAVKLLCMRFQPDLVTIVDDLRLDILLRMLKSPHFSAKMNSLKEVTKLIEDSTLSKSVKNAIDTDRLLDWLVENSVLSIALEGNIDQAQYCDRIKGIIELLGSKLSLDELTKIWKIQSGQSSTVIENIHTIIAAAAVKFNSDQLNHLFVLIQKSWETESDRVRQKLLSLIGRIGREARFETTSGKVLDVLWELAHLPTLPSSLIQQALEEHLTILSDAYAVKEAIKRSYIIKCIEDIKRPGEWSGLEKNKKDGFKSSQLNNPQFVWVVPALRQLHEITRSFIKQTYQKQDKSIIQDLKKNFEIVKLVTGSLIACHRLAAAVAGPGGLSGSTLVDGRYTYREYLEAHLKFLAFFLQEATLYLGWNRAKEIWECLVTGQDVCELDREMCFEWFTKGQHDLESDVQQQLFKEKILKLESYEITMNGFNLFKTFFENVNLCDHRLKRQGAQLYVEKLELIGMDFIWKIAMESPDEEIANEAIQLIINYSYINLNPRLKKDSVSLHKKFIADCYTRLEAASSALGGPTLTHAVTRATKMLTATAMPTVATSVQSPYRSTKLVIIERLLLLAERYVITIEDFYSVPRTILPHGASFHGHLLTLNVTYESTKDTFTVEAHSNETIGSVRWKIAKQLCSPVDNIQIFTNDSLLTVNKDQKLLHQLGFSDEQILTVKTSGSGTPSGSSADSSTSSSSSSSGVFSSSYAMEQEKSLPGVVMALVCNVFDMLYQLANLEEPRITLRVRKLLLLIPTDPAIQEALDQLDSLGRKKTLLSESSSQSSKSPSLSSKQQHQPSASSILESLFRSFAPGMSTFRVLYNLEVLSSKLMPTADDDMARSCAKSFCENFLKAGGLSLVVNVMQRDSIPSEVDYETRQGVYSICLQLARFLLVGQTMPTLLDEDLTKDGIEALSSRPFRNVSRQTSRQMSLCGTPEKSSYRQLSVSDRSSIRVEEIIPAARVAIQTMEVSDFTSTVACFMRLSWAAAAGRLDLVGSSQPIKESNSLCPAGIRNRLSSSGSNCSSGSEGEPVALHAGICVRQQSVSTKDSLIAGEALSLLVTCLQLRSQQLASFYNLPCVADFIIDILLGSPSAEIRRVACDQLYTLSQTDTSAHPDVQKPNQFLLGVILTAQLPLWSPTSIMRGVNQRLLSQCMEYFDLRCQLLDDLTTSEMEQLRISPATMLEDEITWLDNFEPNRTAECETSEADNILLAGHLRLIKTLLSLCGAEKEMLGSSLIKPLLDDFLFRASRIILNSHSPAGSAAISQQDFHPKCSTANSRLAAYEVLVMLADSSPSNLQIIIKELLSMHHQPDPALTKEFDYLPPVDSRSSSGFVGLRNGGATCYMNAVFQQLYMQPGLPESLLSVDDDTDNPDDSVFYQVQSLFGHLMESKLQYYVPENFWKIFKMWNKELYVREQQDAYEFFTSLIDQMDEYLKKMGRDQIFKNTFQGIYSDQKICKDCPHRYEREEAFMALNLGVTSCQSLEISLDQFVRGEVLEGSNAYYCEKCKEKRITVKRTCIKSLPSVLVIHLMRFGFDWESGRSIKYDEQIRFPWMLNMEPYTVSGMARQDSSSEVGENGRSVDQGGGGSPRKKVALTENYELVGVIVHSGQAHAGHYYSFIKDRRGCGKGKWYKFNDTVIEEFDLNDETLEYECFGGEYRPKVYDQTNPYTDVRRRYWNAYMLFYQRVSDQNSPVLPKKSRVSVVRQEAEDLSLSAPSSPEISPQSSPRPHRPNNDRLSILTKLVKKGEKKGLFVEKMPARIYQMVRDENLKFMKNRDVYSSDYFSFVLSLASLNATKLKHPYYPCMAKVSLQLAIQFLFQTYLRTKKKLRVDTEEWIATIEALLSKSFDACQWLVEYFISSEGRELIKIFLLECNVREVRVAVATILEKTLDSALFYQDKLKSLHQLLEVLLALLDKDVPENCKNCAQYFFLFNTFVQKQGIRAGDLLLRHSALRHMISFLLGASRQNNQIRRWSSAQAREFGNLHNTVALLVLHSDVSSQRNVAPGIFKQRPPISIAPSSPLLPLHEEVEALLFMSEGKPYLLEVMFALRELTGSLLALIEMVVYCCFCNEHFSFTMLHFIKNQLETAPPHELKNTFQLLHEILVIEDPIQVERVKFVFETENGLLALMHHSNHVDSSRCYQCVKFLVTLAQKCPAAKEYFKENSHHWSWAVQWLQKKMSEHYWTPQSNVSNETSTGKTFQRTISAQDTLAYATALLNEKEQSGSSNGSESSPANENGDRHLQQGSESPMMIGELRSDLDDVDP
Procedure, shortened: as §1

[4] = molecular target: T3, USP25 (UniProt Q9UHP3)
T3 sequence (whole entry): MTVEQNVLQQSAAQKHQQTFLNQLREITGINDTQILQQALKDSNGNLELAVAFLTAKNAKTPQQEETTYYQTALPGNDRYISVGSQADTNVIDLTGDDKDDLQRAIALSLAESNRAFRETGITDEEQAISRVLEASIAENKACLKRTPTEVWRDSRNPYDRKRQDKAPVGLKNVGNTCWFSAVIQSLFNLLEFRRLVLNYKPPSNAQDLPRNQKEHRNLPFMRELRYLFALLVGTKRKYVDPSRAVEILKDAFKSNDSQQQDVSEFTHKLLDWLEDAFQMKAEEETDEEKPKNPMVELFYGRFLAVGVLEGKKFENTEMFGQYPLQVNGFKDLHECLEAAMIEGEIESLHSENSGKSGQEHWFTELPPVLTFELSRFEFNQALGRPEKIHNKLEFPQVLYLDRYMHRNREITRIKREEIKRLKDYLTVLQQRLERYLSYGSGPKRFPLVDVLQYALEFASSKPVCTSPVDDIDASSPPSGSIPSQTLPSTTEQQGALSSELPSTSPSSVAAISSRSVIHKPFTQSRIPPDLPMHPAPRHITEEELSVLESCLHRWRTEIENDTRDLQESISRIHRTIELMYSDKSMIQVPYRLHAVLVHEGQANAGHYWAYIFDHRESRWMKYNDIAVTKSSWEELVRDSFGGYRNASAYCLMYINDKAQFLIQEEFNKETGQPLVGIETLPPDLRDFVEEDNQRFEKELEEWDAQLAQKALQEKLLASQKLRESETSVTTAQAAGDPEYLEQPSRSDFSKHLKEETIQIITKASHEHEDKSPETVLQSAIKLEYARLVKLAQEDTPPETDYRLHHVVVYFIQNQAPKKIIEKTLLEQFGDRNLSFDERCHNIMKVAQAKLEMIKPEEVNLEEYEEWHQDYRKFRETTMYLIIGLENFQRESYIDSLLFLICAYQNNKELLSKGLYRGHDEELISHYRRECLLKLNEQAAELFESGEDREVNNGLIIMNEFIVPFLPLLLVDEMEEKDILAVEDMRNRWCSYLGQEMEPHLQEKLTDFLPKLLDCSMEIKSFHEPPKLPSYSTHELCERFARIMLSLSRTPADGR
Procedure, shortened: as §1

[5] = molecular target: T4, USP28 (UniProt Q96RU2)
T4 sequence (whole entry): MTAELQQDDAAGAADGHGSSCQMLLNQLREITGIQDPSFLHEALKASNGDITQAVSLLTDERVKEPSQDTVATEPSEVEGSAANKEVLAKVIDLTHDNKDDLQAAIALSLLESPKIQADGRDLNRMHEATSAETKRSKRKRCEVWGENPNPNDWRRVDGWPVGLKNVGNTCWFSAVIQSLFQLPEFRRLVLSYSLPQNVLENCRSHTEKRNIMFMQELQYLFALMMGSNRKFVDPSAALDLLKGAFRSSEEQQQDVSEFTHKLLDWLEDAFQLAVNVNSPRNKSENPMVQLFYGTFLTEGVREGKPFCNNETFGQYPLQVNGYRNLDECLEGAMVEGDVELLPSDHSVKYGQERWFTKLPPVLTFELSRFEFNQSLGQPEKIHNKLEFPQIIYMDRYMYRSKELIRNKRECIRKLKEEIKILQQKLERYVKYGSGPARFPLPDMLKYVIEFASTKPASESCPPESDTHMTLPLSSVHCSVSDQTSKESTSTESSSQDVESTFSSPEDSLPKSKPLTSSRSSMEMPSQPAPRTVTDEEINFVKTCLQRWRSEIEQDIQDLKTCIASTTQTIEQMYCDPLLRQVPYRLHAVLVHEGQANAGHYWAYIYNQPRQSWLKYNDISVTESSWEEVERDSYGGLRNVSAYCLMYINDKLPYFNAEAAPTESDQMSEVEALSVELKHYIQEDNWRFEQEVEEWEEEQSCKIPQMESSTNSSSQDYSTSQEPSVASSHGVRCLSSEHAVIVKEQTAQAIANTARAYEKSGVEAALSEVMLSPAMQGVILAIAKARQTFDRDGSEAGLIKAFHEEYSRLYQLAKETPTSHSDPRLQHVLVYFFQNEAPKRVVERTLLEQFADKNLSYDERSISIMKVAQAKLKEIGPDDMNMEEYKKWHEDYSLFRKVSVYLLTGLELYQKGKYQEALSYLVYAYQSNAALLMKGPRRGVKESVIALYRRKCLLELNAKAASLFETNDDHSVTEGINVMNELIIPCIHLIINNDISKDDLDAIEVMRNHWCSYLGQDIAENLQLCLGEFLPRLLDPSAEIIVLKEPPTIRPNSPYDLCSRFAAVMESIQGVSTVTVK
Procedure, shortened: as §1

Measured: log2 ratio of Biotin-Ahx-Ub-VS probe labelling

O=C(CCl)NCc1ccc(Cl)cc1
inactive: [1] -0.0819 | [2] -0.199 | [3] -0.0304 | [4] -0.395 | [5] -0.414
